Source: PubChem BioAssay (EPA / NIEHS)
Activity calls are given as the source filed them. Rule for the calls: active = hit-call score of the fitted dose curve at least 0.9, where 1 is the maximum; inactive = score below 0.9.

Tested on: not listed separately
Assay: ATG_MRE_CIS: Attagene CIS-FACTORIAL HepG2 Assay for human Metal Responsive Element (MRE) (AID 2282954)
Settings: HepG2 MRE cis-reporter transcription, Attagene multiplex; actives raise or lower the signal
Procedure, shortened: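 HepG2 cells transiently transfected with multiple cis-element reporter units measure endogenous MTF1-driven transcription. After 24 h compound exposure, reporter mRNA is quantified by RT-PCR with 6-FAM labelling, HpaI digestion and capillary electrophoresis; bidirectional fits versus DMSO.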
For CCCCCCCCCCCCOCCO, the AC50 was 52.1 µM (active). With CC(C)=CCC/C(C)=C/COC=O the outcome was “inactive”. With CCC(=O)OCCC(C)CCC=C(C)C (stereo unspecified) the outcome was “inactive”. For CCCCCCCCCCN, the outcome was “inactive”. With O=C1C(c2[nH]c3ccc(S(=O)(=O)O)cc3c2O)=Nc2ccc(S(=O)(=O)O)cc21 the outcome was “inactive”. For CCCCOCCOCCOCCOCCO, the outcome was “inactive”. With NCCCCCCN the outcome was “inactive”. With CC(C)(COC(=O)c1ccccc1)COC(=O)c1ccccc1 the outcome was “inactive”. In the case of O=C(COc1ccc(Cl)cc1)N1CCN(Cc2ccc3c(c2)OCO3)CC1, the AC50 is reported as 74.6 µM (active). With O=CCCc1ccccc1 the outcome was “inactive”. For CCCCCCCCC=O, the outcome was “inactive”. For OCCCCCO, the outcome was “inactive”. In the case of C=C(C)C(=O)Nc1ccc(Cl)c(Cl)c1, the AC50 is reported as 18.9 µM (active). With C=C(C)[C@@H]1CC[C@@H](C)C[C@@H]1O the outcome was “inactive”. In the case of OC[C@H]1O[C@H](O[C@]2(CCl)O[C@H](CCl)[C@@H](O)[C@@H]2O)[C@H](O)[C@@H](O)[C@H]1Cl, the outcome is reported as “inactive”. In the case of O=c1[nH]c(=O)n([C@H]2CCCO2)cc1F, the outcome is reported as “inactive”. With Cc1ccc(C=O)s1 the outcome was “inactive”. In the case of C=O, the outcome is reported as “inactive”. For O=C(O)c1cccc(C(F)(F)F)c1, the outcome was “inactive”. In the case of Fc1c(F)c(F)c(Br)c(F)c1F, the outcome is reported as “inactive”. With C=C(C)C1CCC(C)CC1O (stereo unspecified) the outcome was “inactive”. In the case of O=S(=O)(O)NC1CCCCC1, the outcome is reported as “inactive”. With CCCCCCCCCCC(CO)CCCCCCCC (stereo unspecified) the outcome was “inactive”. For CO[Si](CCCn1c(=O)n(CCC[Si](OC)(OC)OC)c(=O)n(CCC[Si](OC)(OC)OC)c1=O)(OC)OC, the outcome was “inactive”. In the case of C=CCOc1nc(OCC=C)nc(OCC=C)n1, the outcome is reported as “inactive”. With C=C(C)C(=O)O[C@H]1C[C@@H]2CC[C@@]1(C)C2(C)C the outcome was “inactive”. For Cc1ccc(S)cc1, the outcome was “inactive”. In the case of CCCCCCOC(=O)CCCCC, the outcome is reported as “inactive”. For Nc1ccc(S(N)(=O)=O)cc1, the outcome was “inactive”. With CC(C)=CCO the outcome was “inactive”. For CCOc1ccccc1OCC, the outcome was “inactive”. With CC(=O)C(=O)O the outcome was “inactive”. With CC1(C)C(=O)N(Br)C(=O)N1Cl the outcome was “inactive”. In the case of CCC(C)CCCC(C)(C)O (stereo unspecified), the outcome is reported as “inactive”. For Clc1sc(Cl)c(Cl)c1Cl, the outcome was “inactive”. For CC1(CO)CN(c2ccccc2)NC1=O (stereo unspecified), the outcome was “inactive”. In the case of CCOC(=O)c1ccccc1OC, the outcome is reported as “inactive”. For CCCOCC(C)O (stereo unspecified), the outcome was “inactive”.

Tested on: not listed separately
Assay: ATG_PBREM_CIS: Attagene CIS-FACTORIAL HepG2 Assay for human Phenobarbital-responsive Enhancer Module (PBREM) (AID 2282955)
Settings: HepG2 PBREM cis-reporter, Attagene multiplexed transcription; actives raise or lower the signal
Procedure, shortened: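 Endogenous transcription factor activity was read from reporter transcripts in transiently transfected human HepG2 liver cells after 24 h dosing. RT-PCR products were fluorescently labelled, HpaI-cut and sized by capillary electrophoresis; activity fitted bidirectionally against DMSO baseline.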
In the case of CCCCCCCCCCCCOCCO, the outcome is reported as “inactive”. In the case of CC(C)=CCC/C(C)=C/COC=O, the outcome is reported as “inactive”. With CCCCCCCCCCN the outcome was “inactive”. In the case of CC(C)(COC(=O)c1ccccc1)COC(=O)c1ccccc1, the outcome is reported as “inactive”. With O=C(COc1ccc(Cl)cc1)N1CCN(Cc2ccc3c(c2)OCO3)CC1 the outcome was “inactive”. For CCCCCCCCC=O, the outcome was “inactive”. With OCCCCCO the outcome was “inactive”. For C=C(C)C(=O)Nc1ccc(Cl)c(Cl)c1, the AC50 was 27.8 µM (active). With O=c1[nH]c(=O)n([C@H]2CCCO2)cc1F the outcome was “inactive”. In the case of C=O, the outcome is reported as “inactive”. With O=C(O)c1cccc(C(F)(F)F)c1 the outcome was “inactive”. In the case of Fc1c(F)c(F)c(Br)c(F)c1F, the outcome is reported as “inactive”. In the case of O=S(=O)(O)NC1CCCCC1, the outcome is reported as “inactive”. For CCCCCCCCCCC(CO)CCCCCCCC (stereo unspecified), the outcome was “inactive”. For CO[Si](CCCn1c(=O)n(CCC[Si](OC)(OC)OC)c(=O)n(CCC[Si](OC)(OC)OC)c1=O)(OC)OC, the outcome was “inactive”. With Cc1ccc(S)cc1 the outcome was “inactive”. In the case of Nc1ccc(S(N)(=O)=O)cc1, the outcome is reported as “inactive”. For CC1(C)C(=O)N(Br)C(=O)N1Cl, the outcome was “inactive”. With Clc1sc(Cl)c(Cl)c1Cl the outcome was “inactive”. In the case of CC1(CO)CN(c2ccccc2)NC1=O (stereo unspecified), the outcome is reported as “inactive”.

Biological target: Paired box protein Pax-6 (Homo sapiens) (UniProt P26367)
Sequence (P26367 whole entry, looked up): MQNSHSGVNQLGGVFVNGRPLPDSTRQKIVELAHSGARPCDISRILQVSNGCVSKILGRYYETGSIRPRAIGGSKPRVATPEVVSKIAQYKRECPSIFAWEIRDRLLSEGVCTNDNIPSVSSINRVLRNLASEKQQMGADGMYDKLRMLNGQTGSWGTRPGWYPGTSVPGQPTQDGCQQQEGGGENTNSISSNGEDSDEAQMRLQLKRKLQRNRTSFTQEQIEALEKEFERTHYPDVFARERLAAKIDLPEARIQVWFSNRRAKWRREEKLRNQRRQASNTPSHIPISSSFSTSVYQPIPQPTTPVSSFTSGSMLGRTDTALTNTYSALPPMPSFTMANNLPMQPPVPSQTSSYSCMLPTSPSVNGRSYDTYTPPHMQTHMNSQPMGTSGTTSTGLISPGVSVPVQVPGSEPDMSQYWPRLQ
Assay: ATG_Pax6_CIS: Attagene CIS-FACTORIAL HepG2 Assay for human Paired Box 6 (PAX6) (AID 2282956)
Settings: HepG2 CIS-FACTORIAL PAX6 reporter transcription, RNA readout; actives raise or lower the signal
Procedure, shortened: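 Multiplexed cis-reporter HepG2 system; 24 h treatment; reporter mRNA read by RT-PCR/CE fluorescence; bidirectional fit vs DMSO.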
In the case of CCCCCCCCCCCCOCCO, the outcome is reported as “inactive”. In the case of CC(C)=CCC/C(C)=C/COC=O, the outcome is reported as “inactive”. In the case of CCC(=O)OCCC(C)CCC=C(C)C (stereo unspecified), the outcome is reported as “inactive”. In the case of CCCCCCCCCCN, the outcome is reported as “inactive”. For O=C1C(c2[nH]c3ccc(S(=O)(=O)O)cc3c2O)=Nc2ccc(S(=O)(=O)O)cc21, the outcome was “inactive”. With CCCCOCCOCCOCCOCCO the outcome was “inactive”. With NCCCCCCN the outcome was “inactive”. In the case of CC(C)(COC(=O)c1ccccc1)COC(=O)c1ccccc1, the outcome is reported as “inactive”. With O=C(COc1ccc(Cl)cc1)N1CCN(Cc2ccc3c(c2)OCO3)CC1 the AC50 was 57.7 µM (active). For O=CCCc1ccccc1, the outcome was “inactive”. With CCCCCCCCC=O the outcome was “inactive”. In the case of OCCCCCO, the outcome is reported as “inactive”. With C=C(C)C(=O)Nc1ccc(Cl)c(Cl)c1 the outcome was “inactive”. In the case of C=C(C)[C@@H]1CC[C@@H](C)C[C@@H]1O, the outcome is reported as “inactive”. For OC[C@H]1O[C@H](O[C@]2(CCl)O[C@H](CCl)[C@@H](O)[C@@H]2O)[C@H](O)[C@@H](O)[C@H]1Cl, the outcome was “inactive”. For O=c1[nH]c(=O)n([C@H]2CCCO2)cc1F, the outcome was “inactive”. For Cc1ccc(C=O)s1, the outcome was “inactive”. For C=O, the outcome was “inactive”. For O=C(O)c1cccc(C(F)(F)F)c1, the outcome was “inactive”. In the case of Fc1c(F)c(F)c(Br)c(F)c1F, the outcome is reported as “inactive”. With C=C(C)C1CCC(C)CC1O (stereo unspecified) the outcome was “inactive”. For O=S(=O)(O)NC1CCCCC1, the outcome was “inactive”. In the case of CCCCCCCCCCC(CO)CCCCCCCC (stereo unspecified), the outcome is reported as “inactive”. For CO[Si](CCCn1c(=O)n(CCC[Si](OC)(OC)OC)c(=O)n(CCC[Si](OC)(OC)OC)c1=O)(OC)OC, the outcome was “inactive”. With C=CCOc1nc(OCC=C)nc(OCC=C)n1 the outcome was “inactive”. With C=C(C)C(=O)O[C@H]1C[C@@H]2CC[C@@]1(C)C2(C)C the outcome was “inactive”. In the case of Cc1ccc(S)cc1, the outcome is reported as “inactive”. For CCCCCCOC(=O)CCCCC, the outcome was “inactive”. With Nc1ccc(S(N)(=O)=O)cc1 the outcome was “inactive”. In the case of CC(C)=CCO, the outcome is reported as “inactive”. With CCOc1ccccc1OCC the outcome was “inactive”. With CC(=O)C(=O)O the outcome was “inactive”. In the case of CC1(C)C(=O)N(Br)C(=O)N1Cl, the outcome is reported as “inactive”. With CCC(C)CCCC(C)(C)O (stereo unspecified) the outcome was “inactive”. For Clc1sc(Cl)c(Cl)c1Cl, the outcome was “inactive”. For CC1(CO)CN(c2ccccc2)NC1=O (stereo unspecified), the outcome was “inactive”. With CCOC(=O)c1ccccc1OC the outcome was “inactive”. For CCCOCC(C)O (stereo unspecified), the outcome was “inactive”.
